Results: PubChem BioAssay AID739 (SRMLSC, 2007)
Among all 98,000 compounds or so, about 880 (0.9%) were called active. This excerpt belongs to a sample that is enriched for actives. Unmarked numbers belong to inactive results. Rule as the data show it: active = inhibition above about 30%; inactive = the rest.

test: phenotypic screen on post-Golgi transport, primary screen (AID 739); details: post-Golgi transport phenotypic cell assay; at 10 µM; stronger effect = higher value;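 also: yeast cells grown in 1536-well plates; yeast grown about 18 h at 30C before absorbance read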

First: COc1ccc2[nH]cc(/C=C(/C#N)S(=O)(=O)c3ccccc3)c2c1
Second: CCOC(=O)/C(C#N)=C/c1ccc(OCC(=O)Nc2ccccc2)c(OC)c1
The inhibition of the first is lower: -4.52% for the first, 6.16% for the second.

Compared with Cc1n[nH]c(=O)n1-c1ccc(Oc2ccccc2)cc1, COc1ccc(C2CC(c3ccccc3)Nc3ncnn32)cc1 (stereo unspecified) is higher in inhibition: -19.2% for the first, 4.34% for the second.

Going from COC(=O)Nc1ncc(CN2CCCCC2)s1 to O=C(CSCc1ccc(Cl)cc1)N1CCCCC1, the inhibition rises from -4.67% to -4.56%.

First: Cc1ccc(/C=N/NC(=O)C(NC(=O)c2ccccc2)c2n[nH]c(=O)c3ccccc23)cc1 (stereo unspecified)
Second: Cc1ccc(CNC(=O)c2ccccc2CCc2ccccc2)cc1
The inhibition of the first is higher: 0.64% for the first, -2.21% for the second.

Compared with Cc1cc(NC(=O)/C=C/C(=O)N(c2ccccc2C)C(C(=O)NC2CCCC2)c2ccc(F)cc2)no1 (stereo unspecified), Cc1c(CCO)c(=O)n(-c2ccccc2)n1S(=O)(=O)c1ccc(F)cc1 is lower in inhibition: 0.32% for the first, -6.46% for the second.

First: CC1=CC(C)(C)N(C(=O)CSc2nccn2C)c2cc(C)ccc21
Second: Cc1ccc(SCC(=O)Nc2ncc(C)s2)cc1
The inhibition of the first is higher: 5.13% for the first, -7.09% for the second.

Going from O=C(CSc1nnc(-c2ccccc2)o1)N1CCOCC1 to Cc1noc(/C=C/c2ccco2)c1S(=O)(=O)N1CCC(C(=O)N2CCc3ccccc32)CC1, the inhibition falls from 8.7% to -4.89%.

Going from O=C1C2C3C=CC(C4CC34)C2C(=O)N1/N=C/c1ccc(-c2ccccc2[N+](=O)[O-])o1 (stereo unspecified) to Cc1cc(C)c([N+](=O)[O-])cc1-c1ccc(/C=N/NC(=O)c2nonc2N)o1, the inhibition falls from 3.37% to -6.17%.

First: CCOc1ccc(C(=O)NCCCN2CCCC2=O)cc1
Second: CCOc1ccc(-c2c(C)n([O-])c3c([n+]2=O)CCCC3)cc1
The inhibition of the first is higher: 11.5% for the first, 0.66% for the second.

Compared with O=C(COC(=O)c1ccccc1NC(=O)c1ccco1)Nc1ccc2c(c1)OC(F)(F)O2, COc1cc(/C=C(/NC(=O)c2ccccc2)C(=O)Nc2cccc(O)c2)c([N+](=O)[O-])cc1OC is lower in inhibition: -2.04% for the first, -17.3% for the second.

First: Cc1nc2ccc(NC(=O)C(F)(F)F)cc2o1
Second: CCC(=O)NC(Nc1cc(C)ccn1)(C(F)(F)F)C(F)(F)F
The inhibition of the first is lower: -13.7% for the first, 6.28% for the second.

Going from OC(c1ccccc1)c1nccn1Cc1ccccc1 (stereo unspecified) to O=C(NCCc1ccccc1)/C(=C\c1ccc([N+](=O)[O-])cc1)NC(=O)c1ccccc1, the inhibition rises from -6.53% to 4.97%.

Compared with Cn1c(-c2sc3cc(C(F)(F)F)cnc3c2-c2ccccc2)n[nH]c1=S, CCc1c(-c2ccccc2)nc(N)c(C#N)c1-c1cccs1 is higher in inhibition: -3.98% for the first, 2.36% for the second.

Going from c1ccc2c(CSCc3nc4ccccc4[nH]3)cccc2c1 to COc1ccccc1CSc1nc2ccccc2[nH]1, the inhibition falls from 4.1% to 1.93%.

First: CC(C)c1nc(N2CCOCC2)c(C#N)c2c1COC(C)(C)C2
Second: CC(C)CCNc1nc(N2CCCC2)c2c(c1C#N)CCN(C)C2
The inhibition of the first is lower: -8.94% for the first, -1.14% for the second.

First: Clc1ccc(C2CC(c3cccs3)n3ncnc3N2)cc1Cl (stereo unspecified)
Second: NC(=O)N1CCCC1C(=O)Nc1ccc(Cl)c(Cl)c1 (stereo unspecified)
The inhibition of the first is higher: 1.99% for the first, -3.91% for the second.

First: CC(C)C(=O)OCC(=O)Nc1ccc2c(c1)CCC2
Second: COC(=O)c1cc(NC(=O)C2C3C=CC(C3)C2C(=O)O)cc(C(=O)OC)c1 (stereo unspecified)
The inhibition of the first is higher: 7.4% for the first, 2.17% for the second.

Going from CC1=NCCN1S(=O)(=O)c1ccc(Br)c(C)c1 to COCCNS(=O)(=O)c1cc(Br)ccc1OC, the inhibition rises from 3.83% to 8.12%.

Compared with COCc1[nH][nH]c(=O)c1C=Nc1ccc(F)cc1F, C=CCNC(=O)c1sc(SC)cc1-c1ccc(Cl)cc1 is higher in inhibition: 5.45% for the first, 20% for the second.

First: CCc1nn(-c2cc(Oc3cccc4ccccc34)nc(-c3ccccc3)n2)c(N)c1C#N
Second: CCc1nc2oc3ccccc3c(=O)c2c(=O)n1Cc1ccc(OC)cc1
The inhibition of the first is lower: -15.9% for the first, 8.05% for the second.

Going from CCOC(=O)Nc1sc(C(=O)N(C)C)c(C)c1C(=O)OCC to CCCCCCC(=O)Nc1nc(C)c(-c2csc(Nc3cccc(OC)c3)n2)s1, the inhibition falls from 21.1% to -3.09%.

First: Cc1ccc(CCN2CC(C(=O)O)CC2=O)cc1 (stereo unspecified)
Second: COc1ccc(C2=NO[C@@H]3C(=O)N(Cc4ccccc4)C(=O)[C@H]23)cc1OC
The inhibition of the first is lower: -4.77% for the first, 6.43% for the second.

First: O=c1c2ccccc2oc2nc3n(c(=O)c12)CCCS3
Second: COCCn1c(SCc2nc3cc(OC)c(OC)cc3c(=O)[nH]2)nnc1-c1ccncc1
The inhibition of the first is lower: 5.66% for the first, 6.95% for the second.

Compared with CC(=O)Nc1cc(C(=O)O)ccc1S(=O)(=O)c1ccc(Cl)cc1, O=C(Nc1ccc(Cl)cc1)c1ccsn1 is higher in inhibition: -1.65% for the first, 8.05% for the second.

With Cc1ccc(C2(C(F)(F)F)N=C3Sc4cc(C)cc(C)c4N3C(=O)N2)cc1 (stereo unspecified) the inhibition was 90.2% (active).
With CC1=CC(C)(C)N(C(=O)CSc2nnc(-c3ccccc3)o2)c2ccc(C)cc21 the inhibition was 101% (active).
With FC(F)(F)COc1nc(N2CCCCC2)nc(N2CCNCC2)n1 the inhibition was 33.5% (active).
In the case of Cc1cc(-c2ccc(/C=N/n3cnnc3)o2)c([N+](=O)[O-])cc1C, the inhibition is reported as 59.7% (active).
With Cc1cc([N+](=O)[O-])c(-c2ccc(/C=N/n3cnnc3)o2)cc1Cl the inhibition was 99.8% (active).
For O=C1c2ccccc2C2=Nc3ccccc3SC(c3ccccc3F)C12 (stereo unspecified), the inhibition was 103% (active).
With CC(C)Cc1nc(N2CCOCC2)c(C#N)c2c1CCC2 the inhibition was 35% (active).
With FC(F)Oc1ccccc1C1CC(c2ccc(Br)s2)Nc2ncnn21 (stereo unspecified) the inhibition was 39.4% (active).
For COc1ccc(Br)cc1S(=O)(=O)N1CCN=C1C, the inhibition was 31.5% (active).
With O=[N+]([O-])c1ccc(Oc2ccc(F)cc2Br)c2ccncc12 the inhibition was 54.4% (active).
In the case of CCOC(=O)/C(=C\c1ccc([N+](=O)[O-])cc1)C(=O)c1cc(C(C)=O)c(Nc2ccccc2)s1, the inhibition is reported as 64.9% (active).
In the case of O=c1c2ccccc2oc2nc(C3CCCCC3)n(Cc3ccco3)c(=O)c12, the inhibition is reported as 68.9% (active).
With O=C(Nc1ccccc1)c1nnsc1S(=O)(=O)c1ccc(Cl)cc1 the inhibition was 76.3% (active).
